Experimental data reported in the supplement of paper PMC10849652.
Of roughly 8,800 targets only a part is listed; those with a hit were picked by preference. About 0.5% of all pairs of compound and target were hits.

Legend:
Assay in all cases: log2 fold change, soluble protein after heating vs DMSO (PISA); higher = thermal stabilisation; K562 lysate, 10 uM; active = over 0.2 and 3.5 SD of the protein, either way, in both replicates (recomputed)
[1] = compound: C=CC(=O)N1CCC[C@@H](n2nc(-c3ccc(Oc4ccccc4)cc3)c3c(N)ncnc32)C1 [ibrutinib]
Outline: (§1)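 Log-two fold change in thermal stability relative to solvent controls is reported from duplicates. For each sample, crude K562 extract from dounce-homogenised pellets in PBS pH 7.4 with 1 mM MgCl2, at 1 mg/mL protein, was treated with 10 μM compound for 30 min. Aliquots heated for 3 min across 48°C-58°C were pooled, brought to 0.5% NP-40 at 4°C and cleared at 21,000xg for 90 min. The supernatant was quantified by TMTpro 16plex LC-MS/MS with channel sums equalised.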

[2] = compound: CC(=O)c1cnc2ccc(-c3cc(Cl)c(O)c(Cl)c3)nc2c1N[C@H]1CC[C@H](CN(C)C)CC1
Outline: as §1

[3] = compound: CC(C)(C)Cn1c(N)nc2ccc(-c3[nH]c(C(C)(C)C)nc3-c3ccc(F)cc3)nc21 [ralimetinib]
Outline: as §1

[4] = compound: CC(C)(O)CC(=O)NCCn1ccc2ncnc(Nc3ccc(Oc4cccc(C(F)(F)F)c4)c(Cl)c3)c21
Outline: as §1

[5] = compound: CC(C)C1=C2N=C(C=C(N2N=C1)NCC3=CC=CC=C3)NCCCCCCN
Outline: as §1

[6] = compound: CC1=C(C(CC(=O)N1)C2=CC=C(C=C2)C(F)(F)F)C(=O)NC3=C(C=C4C(=C3)C=NN4)F
Outline: as §1

[7] = compound: CC1=C(C2=C(C=C1)C(=O)C3=CC=CC=C3N2CCCN)C
Outline: as §1

[8] = compound: CC1=C(C=C(C=C1)NC(=O)C2=CC(=CC=C2)C(C)(C)C#N)NC3=CC4=C(C=C3)N=CN(C4=O)C
Outline: as §1

[9] = compound: CC1=C(C=C(C=C1)NC(=O)C2=CC(=CC=C2)N(C)C)NC(=O)C3=CC=C(C=C3)O
Outline: as §1

[10] = compound: CC1=CC=C(C=C1)SC2=C3C=C(SC3=CN=C2)C(=O)N
Outline: as §1

Measured: log2 fold change

HNRNPD isoform 3 (UniProt Q14103)
UniProt Q14103, sequence (Q14103 whole entry, looked up): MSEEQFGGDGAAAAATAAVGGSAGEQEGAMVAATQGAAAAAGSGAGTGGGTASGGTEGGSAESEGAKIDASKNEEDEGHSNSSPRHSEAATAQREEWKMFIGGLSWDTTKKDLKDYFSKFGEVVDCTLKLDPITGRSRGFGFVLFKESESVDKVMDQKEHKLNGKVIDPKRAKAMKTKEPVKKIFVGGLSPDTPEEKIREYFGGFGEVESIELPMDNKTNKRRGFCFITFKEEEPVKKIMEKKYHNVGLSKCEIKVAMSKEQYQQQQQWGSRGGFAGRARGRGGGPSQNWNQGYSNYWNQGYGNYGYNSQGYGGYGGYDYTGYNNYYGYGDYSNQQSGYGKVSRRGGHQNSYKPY
inactive: [1] -0.081 | [2] -0.065 | [3] -0.046 | [4] 0.104 | [5] -0.026 | [6] -0.096 | [7] -0.052 | [8] 0 | [9] 0.036 | [10] -0.007

H2AFY (UniProt O75367)
inactive: [1] 0.051 | [2] -0.056 | [3] -0.025 | [4] -0.043 | [5] 0 | [6] -0.003 | [7] -0.148 | [8] -0.053 | [9] -0.033 | [10] -0.001

IARS (UniProt P41252)
inactive: [1] -0.015 | [2] -0.001 | [3] 0.037 | [4] 0.035 | [5] 0.029 | [6] -0.016 | [7] 0.012 | [8] -0.04 | [9] 0.05 | [10] 0.029

HMGN4 (UniProt O00479)
inactive: [1] -0.067 | [2] 0.051 | [3] -0.249 | [4] 0 | [5] -0.097 | [6] -0.011 | [7] 0.016 | [8] -0.014 | [9] -0.077 | [10] 0.022

HAUS7 isoform 2 (UniProt Q99871)
UniProt Q99871, sequence (Q99871 whole entry, looked up): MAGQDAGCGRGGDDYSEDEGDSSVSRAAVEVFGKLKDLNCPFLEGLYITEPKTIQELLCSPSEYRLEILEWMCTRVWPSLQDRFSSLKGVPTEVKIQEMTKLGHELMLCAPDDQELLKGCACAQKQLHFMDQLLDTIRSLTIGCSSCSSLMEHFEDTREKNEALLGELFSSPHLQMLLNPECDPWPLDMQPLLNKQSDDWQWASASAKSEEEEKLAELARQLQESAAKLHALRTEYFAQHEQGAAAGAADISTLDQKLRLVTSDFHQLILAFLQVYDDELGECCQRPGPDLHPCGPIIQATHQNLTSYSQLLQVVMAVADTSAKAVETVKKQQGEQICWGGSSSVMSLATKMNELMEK
inactive: [1] 0.082 | [2] 0.105 | [3] -0.002 | [4] -0.031 | [5] 0.05 | [6] -0.003 | [7] 0.028 | [8] -0.031 | [9] 0.021 | [10] -0.054

HK2 (UniProt P52789)
inactive: [1] 0.021 | [2] -0.005 | [3] 0.019 | [4] 0.006 | [5] -0.029 | [6] -0.007 | [7] 0.006 | [8] 0.008 | [9] 0.002 | [10] 0.011

IRAK1 (UniProt P51617)
inactive: [1] 0.032 | [2] 0.195 | [3] -0.024 | [4] -0.031 | [5] -0.018 | [6] -0.013 | [7] -0.028 | [8] -0.086 | [9] 0.062 | [10] 0

GMIP (UniProt Q9P107)
inactive: [1] 0.182 | [2] 0.027 | [3] 0.023 | [4] -0.11 | [5] -0.017 | [6] 0.029 | [7] 0.03 | [8] 0.019 | [9] -0.068 | [10] 0.045

HSPB1 (UniProt P04792)
UniProt P04792, sequence (P04792 whole entry, looked up): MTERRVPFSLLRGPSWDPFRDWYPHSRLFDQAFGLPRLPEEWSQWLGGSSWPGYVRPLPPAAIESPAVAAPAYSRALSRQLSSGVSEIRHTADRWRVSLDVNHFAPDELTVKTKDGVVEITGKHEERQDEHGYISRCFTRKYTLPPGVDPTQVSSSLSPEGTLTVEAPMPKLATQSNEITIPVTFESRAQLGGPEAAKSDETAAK
inactive: [1] -0.015 | [2] -0.008 | [3] 0.022 | [4] -0.016 | [5] 0.012 | [6] 0 | [7] 0.016 | [8] -0.117 | [9] 0.006 | [10] 0.003

HEATR3 (UniProt Q7Z4Q2)
inactive: [1] 0.026 | [2] -0.008 | [3] 0.037 | [4] -0.048 | [5] -0.01 | [6] -0.001 | [7] -0.015 | [8] 0.004 | [9] -0.027 | [10] 0.023

HECTD4 (UniProt J3KPF0)
inactive: [1] 0.017 | [2] -0.024 | [3] 0.001 | [4] 0.007 | [5] -0.032 | [6] -0.028 | [7] -0.036 | [8] 0.032 | [9] 0.021 | [10] 0.009

GTF3C5 isoform 3 (UniProt Q9Y5Q8)
UniProt Q9Y5Q8, sequence (Q9Y5Q8 whole entry, looked up): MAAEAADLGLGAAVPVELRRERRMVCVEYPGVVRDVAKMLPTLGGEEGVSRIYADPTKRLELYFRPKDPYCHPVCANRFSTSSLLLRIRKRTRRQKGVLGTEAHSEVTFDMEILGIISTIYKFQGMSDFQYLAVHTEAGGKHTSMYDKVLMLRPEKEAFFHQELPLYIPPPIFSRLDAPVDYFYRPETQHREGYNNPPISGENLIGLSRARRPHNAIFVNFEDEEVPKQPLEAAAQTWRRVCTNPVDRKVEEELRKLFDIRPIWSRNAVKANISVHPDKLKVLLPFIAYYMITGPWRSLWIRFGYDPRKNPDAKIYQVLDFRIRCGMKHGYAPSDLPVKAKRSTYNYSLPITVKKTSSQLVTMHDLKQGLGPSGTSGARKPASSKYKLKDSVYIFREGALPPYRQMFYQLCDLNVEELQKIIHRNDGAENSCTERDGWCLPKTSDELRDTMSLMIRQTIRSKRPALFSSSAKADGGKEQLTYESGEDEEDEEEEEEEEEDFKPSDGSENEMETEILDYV
inactive: [1] 0.029 | [2] 0.034 | [3] 0.009 | [4] 0.005 | [5] -0.016 | [6] 0.025 | [7] -0.007 | [8] 0.015 | [9] 0.003 | [10] 0.008

HSPA14 (UniProt Q0VDF9)
UniProt Q0VDF9, sequence (Q0VDF9 whole entry, looked up): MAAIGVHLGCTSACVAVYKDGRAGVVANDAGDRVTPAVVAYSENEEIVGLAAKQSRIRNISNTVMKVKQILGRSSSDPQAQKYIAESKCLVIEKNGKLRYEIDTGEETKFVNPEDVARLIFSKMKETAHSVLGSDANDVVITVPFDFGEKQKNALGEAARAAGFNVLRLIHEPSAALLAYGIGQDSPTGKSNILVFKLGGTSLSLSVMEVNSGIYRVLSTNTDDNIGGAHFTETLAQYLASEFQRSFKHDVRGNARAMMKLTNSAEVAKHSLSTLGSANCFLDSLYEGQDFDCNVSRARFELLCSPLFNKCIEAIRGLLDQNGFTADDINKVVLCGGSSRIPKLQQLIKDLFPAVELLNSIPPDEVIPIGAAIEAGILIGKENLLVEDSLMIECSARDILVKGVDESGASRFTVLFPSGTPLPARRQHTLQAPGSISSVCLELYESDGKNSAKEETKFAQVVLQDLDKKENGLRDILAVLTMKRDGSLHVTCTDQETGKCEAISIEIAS
inactive: [1] 0.004 | [2] -0.008 | [3] 0.009 | [4] -0.013 | [5] -0.032 | [6] -0.02 | [7] -0.009 | [8] -0.012 | [9] 0.033 | [10] 0.004

KDM5C (UniProt P41229)
inactive: [1] 0.089 | [2] -0.132 | [3] 0.005 | [4] -0.02 | [5] 0.015 | [6] 0.01 | [7] 0.012 | [8] -0.013 | [9] 0.031 | [10] 0.001

GON4L (UniProt Q3T8J9)
UniProt Q3T8J9, sequence (Q3T8J9 whole entry, looked up): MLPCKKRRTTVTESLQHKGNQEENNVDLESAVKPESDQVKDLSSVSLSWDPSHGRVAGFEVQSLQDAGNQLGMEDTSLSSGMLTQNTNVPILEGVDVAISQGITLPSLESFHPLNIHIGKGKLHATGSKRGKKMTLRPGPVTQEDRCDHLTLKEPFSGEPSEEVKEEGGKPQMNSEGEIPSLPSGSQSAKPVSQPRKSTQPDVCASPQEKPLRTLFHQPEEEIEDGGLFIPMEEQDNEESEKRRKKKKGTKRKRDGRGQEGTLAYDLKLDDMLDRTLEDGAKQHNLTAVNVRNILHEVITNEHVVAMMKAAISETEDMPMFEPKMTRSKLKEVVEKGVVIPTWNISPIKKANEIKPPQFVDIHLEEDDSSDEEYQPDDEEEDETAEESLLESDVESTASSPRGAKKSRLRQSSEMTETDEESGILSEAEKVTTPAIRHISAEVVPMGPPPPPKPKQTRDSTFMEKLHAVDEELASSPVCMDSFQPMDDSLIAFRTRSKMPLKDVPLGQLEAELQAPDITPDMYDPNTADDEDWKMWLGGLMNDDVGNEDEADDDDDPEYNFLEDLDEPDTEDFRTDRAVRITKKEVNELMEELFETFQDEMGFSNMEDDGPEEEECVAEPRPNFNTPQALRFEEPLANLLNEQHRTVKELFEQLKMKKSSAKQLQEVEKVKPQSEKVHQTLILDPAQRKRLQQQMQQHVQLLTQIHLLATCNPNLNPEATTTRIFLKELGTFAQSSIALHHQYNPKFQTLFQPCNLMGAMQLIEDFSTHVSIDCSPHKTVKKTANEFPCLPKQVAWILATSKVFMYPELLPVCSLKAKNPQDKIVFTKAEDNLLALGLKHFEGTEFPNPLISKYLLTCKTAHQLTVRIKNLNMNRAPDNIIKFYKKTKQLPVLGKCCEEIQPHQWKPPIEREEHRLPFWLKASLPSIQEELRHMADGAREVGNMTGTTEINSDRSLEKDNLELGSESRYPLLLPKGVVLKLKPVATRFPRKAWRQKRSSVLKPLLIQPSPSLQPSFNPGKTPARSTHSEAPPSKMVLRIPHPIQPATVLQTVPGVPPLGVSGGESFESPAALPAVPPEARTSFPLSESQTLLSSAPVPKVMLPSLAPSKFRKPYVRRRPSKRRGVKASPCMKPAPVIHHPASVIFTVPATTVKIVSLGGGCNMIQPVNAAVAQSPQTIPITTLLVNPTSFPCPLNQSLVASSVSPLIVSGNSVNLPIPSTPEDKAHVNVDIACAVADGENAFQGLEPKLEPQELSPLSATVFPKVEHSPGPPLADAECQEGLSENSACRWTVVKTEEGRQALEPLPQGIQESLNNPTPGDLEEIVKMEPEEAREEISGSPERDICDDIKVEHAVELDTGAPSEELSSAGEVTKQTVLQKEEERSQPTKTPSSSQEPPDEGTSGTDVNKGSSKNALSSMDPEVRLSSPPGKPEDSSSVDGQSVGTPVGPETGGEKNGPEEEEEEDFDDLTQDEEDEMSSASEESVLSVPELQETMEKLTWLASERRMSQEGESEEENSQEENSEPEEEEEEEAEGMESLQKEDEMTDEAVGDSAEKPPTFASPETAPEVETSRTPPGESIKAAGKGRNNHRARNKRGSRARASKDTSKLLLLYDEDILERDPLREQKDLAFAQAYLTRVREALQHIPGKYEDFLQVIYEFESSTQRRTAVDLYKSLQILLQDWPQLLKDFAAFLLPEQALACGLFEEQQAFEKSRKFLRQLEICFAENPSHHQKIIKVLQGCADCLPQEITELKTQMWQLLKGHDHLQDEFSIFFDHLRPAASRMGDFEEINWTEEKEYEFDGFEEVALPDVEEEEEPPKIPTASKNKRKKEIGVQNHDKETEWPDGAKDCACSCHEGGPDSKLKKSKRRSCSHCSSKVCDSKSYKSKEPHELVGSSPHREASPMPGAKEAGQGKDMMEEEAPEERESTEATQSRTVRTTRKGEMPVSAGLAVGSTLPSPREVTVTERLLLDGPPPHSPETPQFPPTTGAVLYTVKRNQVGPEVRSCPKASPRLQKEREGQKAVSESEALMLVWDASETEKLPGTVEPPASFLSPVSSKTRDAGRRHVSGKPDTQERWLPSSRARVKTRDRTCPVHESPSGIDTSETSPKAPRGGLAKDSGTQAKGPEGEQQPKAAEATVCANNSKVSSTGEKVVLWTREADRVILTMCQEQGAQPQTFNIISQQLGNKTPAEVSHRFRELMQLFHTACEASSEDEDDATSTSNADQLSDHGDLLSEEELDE
inactive: [1] 0.026 | [2] 0.022 | [3] 0.029 | [4] -0.042 | [5] -0.04 | [6] -0.02 | [7] -0.017 | [8] 0.01 | [9] 0.002 | [10] -0.044

ISCA1 isoform 2 (UniProt Q9BUE6)
UniProt Q9BUE6, sequence (Q9BUE6 whole entry, looked up): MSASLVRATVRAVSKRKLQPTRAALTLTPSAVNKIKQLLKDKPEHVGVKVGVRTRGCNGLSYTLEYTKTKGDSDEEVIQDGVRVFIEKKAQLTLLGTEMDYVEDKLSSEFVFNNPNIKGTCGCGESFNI
inactive: [1] 0.049 | [2] -0.001 | [3] 0.04 | [4] -0.028 | [5] -0.069 | [6] -0.276 | [7] -0.006 | [8] 0.031 | [9] -0.029 | [10] -0.016

GYPA, A0A2R8Y7F9
inactive: [1] -0.019

GTF2H1 (UniProt P32780)
inactive: [1] 0.023 | [2] 0.023 | [3] 0.026 | [4] 0.003 | [5] -0.005 | [6] 0.036 | [7] -0.022 | [8] 0.001 | [9] 0.054 | [10] 0.015

IL18R1 (UniProt Q13478)
inactive: [1] -0.177 | [2] 0.117 | [3] -0.261 | [4] -0.463 | [5] 0.053 | [6] -0.066 | [7] -0.031 | [8] 0.061 | [9] 0.15 | [10] 0.097

GSTM4 (UniProt Q03013)
inactive: [1] -0.139 | [2] -0.006 | [3] -0.013 | [4] -0.051 | [5] -0.079 | [6] 0.096 | [7] 0.037 | [8] -0.136 | [9] -0.027 | [10] 0.042

HMGN5 (UniProt P82970)
UniProt P82970, sequence (P82970 whole entry, looked up): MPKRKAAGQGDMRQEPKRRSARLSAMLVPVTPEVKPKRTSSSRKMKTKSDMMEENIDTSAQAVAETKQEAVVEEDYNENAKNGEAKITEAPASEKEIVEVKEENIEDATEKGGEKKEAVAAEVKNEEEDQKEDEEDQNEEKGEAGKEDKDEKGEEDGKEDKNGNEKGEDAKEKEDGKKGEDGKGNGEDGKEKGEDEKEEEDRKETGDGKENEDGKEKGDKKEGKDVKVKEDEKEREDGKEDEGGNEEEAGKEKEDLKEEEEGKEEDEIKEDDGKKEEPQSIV
inactive: [1] -0.035 | [2] -0.012 | [3] -0.064 | [4] -0.021 | [5] 0.006 | [6] -0.004 | [7] -0.035 | [8] -0.011 | [9] 0.036 | [10] -0.056

ICAM2 (UniProt P13598)
inactive: [1] 0.058 | [2] 0.043 | [3] 0.001 | [4] -0.019 | [5] -0.016 | [6] 0.005 | [7] 0.012 | [8] 0.023 | [9] -0.028 | [10] -0.028

GSTZ1 (UniProt G3V4T6)
inactive: [1] 0 | [2] 0 | [3] 0.014 | [4] -0.019 | [5] 0.004 | [6] 0.01 | [7] 0.036 | [8] -0.02 | [9] -0.003 | [10] -0.016

IFITM3 (UniProt Q01628)
inactive: [1] -0.07 | [2] -0.042 | [3] 0.179 | [4] 0.078 | [5] 0.003 | [6] -0.173 | [7] -0.117 | [8] -0.133 | [9] -0.026 | [10] 0.129

HMGCL (UniProt P35914)
inactive: [1] 0.037 | [2] 0.008 | [3] 0.026 | [4] -0.016 | [5] -0.018 | [6] 0.001 | [7] -0.019 | [8] -0.009 | [9] 0.022 | [10] -0.014

GUSB (UniProt P08236)
inactive: [1] 0.06 | [2] -0.099 | [3] 0.056 | [4] -0.097 | [5] 0.099 | [6] -0.075 | [7] 0.069 | [8] 0.044 | [9] -0.029 | [10] -0.088

ISOC2 (UniProt Q96AB3)
inactive: [1] 0.017 | [2] -0.021 | [3] 0.056 | [4] 0.024 | [5] 0.014 | [6] -0.004 | [7] -0.131 | [8] 0.054 | [9] 0.041 | [10] 0.035

HNRNPAB isoform 3 (UniProt Q99729)
UniProt Q99729, sequence (Q99729 whole entry, looked up): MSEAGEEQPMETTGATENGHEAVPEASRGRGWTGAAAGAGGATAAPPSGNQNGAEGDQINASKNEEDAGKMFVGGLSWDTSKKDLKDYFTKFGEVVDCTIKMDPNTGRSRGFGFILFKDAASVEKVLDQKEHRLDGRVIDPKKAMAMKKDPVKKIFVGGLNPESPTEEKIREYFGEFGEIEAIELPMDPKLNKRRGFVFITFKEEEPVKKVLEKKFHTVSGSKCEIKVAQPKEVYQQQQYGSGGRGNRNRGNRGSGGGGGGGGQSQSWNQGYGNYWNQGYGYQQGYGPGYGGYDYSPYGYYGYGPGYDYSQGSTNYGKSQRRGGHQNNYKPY
inactive: [1] -0.029 | [2] -0.159 | [3] -0.037 | [4] 0.006 | [5] -0.007 | [6] 0.055 | [7] -0.003 | [8] -0.01 | [9] -0.013 | [10] 0
